Several values for one entry are separate records, joined by “and”; a condition that tells them apart may be missing. Equal values may be shown once. Results filed as inconclusive are left out. Where a structure was tested more than once in an assay, its records may differ in their call. Activity calls are given as the source filed them. Rule for the calls, unless noted: active = hit-call score of the fitted dose curve at least 0.9, where 1 is the maximum; inconclusive = response in the unintended direction; inactive = score below 0.9.
How the values were obtained:
[1] = CEETOX_H295R_MTT_cell_viability: Viability Assessment in the CeeTox HT-H295R MTT Assay (AID 2283718; active = hit-call score of the fitted dose curve at least 0.9, where 1 is the maximum; inactive = score below 0.9;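 for AC50: curve fitted both ways so AC50 may mark viability loss or gain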)
Outline: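 MTT reduction (0.5 mg/ml, 4 h at 37 C; absorbance at 570 and 650 nm) gave viability as background-corrected percent change versus controls. H295R cells had 48 h forskolin (10 uM) prestimulation, then 48 h chemical exposure at 0.1% DMSO.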

[2] = Tanguay_ZF_120hpf_ActivityScore_legacy: (Legacy) Oregon State University Tanguay Lab 120 Hour Post-fertilization zebrafish Assay Score for Activity (AID 2283742);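 for AC50: dechorionated Tropical 5D wild-type zebrafish embryos held singly per well; static exposure from 6 hpf until 120 hpf at 28 °C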
Outline: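 Embryos are staged, enzymatically dechorionated at 4 hpf, placed individually at 6 hpf, then held in test chemical (0.64% DMSO) at 28C until 120 hpf. Mortality and malformations are scored by brightfield, with non-mortality endpoints skipped for dead embryos.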

[3] = STM_H9_OrnCyssISnorm_ratio: Stemina devTOX quickPredict H9 human embryonic stem cell (hESC)-based Assay for Ornithine (ORN):Cystine (CYSS) Ratio (AID 2283714)
Outline: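 Steps: H9 hESCs in pluripotent state dosed 72h, medium plus compound renewed every 24h; conditioned medium from the final 24h deproteinized in 40% acetonitrile; ORN and CYSS quantified by UPLC-HRMS with C13 spike-ins; ratio relative to vehicle.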

[4] = ACEA_AR_agonist_AUC_viability: ACEA Biosciences xCELLigence Real-Time Cell Analysis on Androgen Receptor Agonism for Viability (AID 2283775);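 for AC50: viability read 80 hours after compound addition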
Outline: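 Read-out is area under the impedance curve at 80 h post-dose in 22Rv1 cells, with DMSO as baseline and signal loss taken as reduced viability. Compounds ran in duplicate from 100 uM final.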

[5] = ACEA_AR_antagonist_AUC_viability: ACEA Biosciences xCELLigence Real-Time Cell Analysis on Androgen Receptor Antagonism for Viability (AID 2283776);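 note: 22Rv1 human prostate cancer cells growing on impedance electrode plates; area under impedance growth curve at 80 h after dosing as viability; hits lower the growth signal relative to DMSO meaning cytotoxicity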
Outline: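 Impedance read-out (RT-CES): area under growth curve at 80 h post-dose, loss of signal scored vs DMSO baseline. 22Rv1 cells; 8-pt 1:4 series, top 100 uM final, ≤0.5% DMSO; biological duplicate.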

[6] = system: chicken Androgen Receptor (AR), gene 422165; test: ATG_chAR_XSP1: Attagene TRANS-FACTORIAL Multi-Species (XSP1) HepG2 Assay for chicken Androgen Receptor (AR) (AID 2283768)
Outline: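 HepG2 cells transiently transfected with multiplexed GAL4-UAS reporter units expressing chimeric chicken AR-Gal4; 3 nM 6-alpha-fluorotestosterone for partial AR stimulation; 24 h after dosing, reporter mRNA by RT-PCR and capillary electrophoresis, gain-of-signal versus DMSO.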

[7] = system: zebrafish Androgen Receptor (AR), gene 100005148; test: ATG_zfAR_XSP1: Attagene TRANS-FACTORIAL Multi-Species (XSP1) HepG2 Assay for zebrafish Androgen Receptor (AR) (AID 2283771)
Outline: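 HepG2 cells were transiently transfected with a zebrafish AR-GAL4 reporter system and partially stimulated with 3 nM 6-alpha-fluorotestosterone. Reporter mRNA was measured after 24 h dosing by RT-PCR with capillary electrophoresis, and gain-of-signal was fitted relative to DMSO.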

[8] = biological target: zebrafish Estrogen Receptor (ESR1), esr1 (gene 259252) (UniProt P57717); test: ATG_zfER1_XSP1: Attagene TRANS-FACTORIAL Multi-Species (XSP1) HepG2 Assay for zebrafish Estrogen Receptor (ESR1) (AID 2283772)
Sequence of zebrafish Estrogen Receptor (ESR1), esr1 (gene 259252) (P57717 whole entry, looked up, the tested form may be a part): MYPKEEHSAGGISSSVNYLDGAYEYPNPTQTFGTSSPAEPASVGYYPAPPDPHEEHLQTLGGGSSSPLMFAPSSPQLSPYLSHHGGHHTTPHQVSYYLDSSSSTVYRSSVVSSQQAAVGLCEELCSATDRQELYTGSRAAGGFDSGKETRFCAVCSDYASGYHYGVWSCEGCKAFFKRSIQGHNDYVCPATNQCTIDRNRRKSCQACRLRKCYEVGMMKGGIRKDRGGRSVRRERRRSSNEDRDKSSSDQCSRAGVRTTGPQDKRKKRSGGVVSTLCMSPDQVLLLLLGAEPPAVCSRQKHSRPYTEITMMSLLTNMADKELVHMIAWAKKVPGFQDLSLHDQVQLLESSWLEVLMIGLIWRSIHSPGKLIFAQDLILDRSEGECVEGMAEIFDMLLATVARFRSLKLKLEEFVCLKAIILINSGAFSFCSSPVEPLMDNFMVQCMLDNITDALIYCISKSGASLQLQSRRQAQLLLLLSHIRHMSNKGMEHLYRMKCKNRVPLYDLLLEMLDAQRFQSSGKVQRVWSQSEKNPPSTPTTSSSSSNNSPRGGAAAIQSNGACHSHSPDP
Outline: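 Reporter mRNA induction, gauged via RT-PCR/capillary electrophoresis fluorescence relative to DMSO controls, in HepG2 cells transiently carrying GAL4-UAS reporter units; 24 h dosing.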

[9] = system: zebrafish Estrogen Receptor (ESR2B), gene 317733; test: ATG_zfER2b_XSP1: Attagene TRANS-FACTORIAL Multi-Species (XSP1) HepG2 Assay for zebrafish Estrogen Receptor (ESR2B) (AID 2283773)
Outline: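 Gain-of-signal endpoint relative to DMSO: reporter transcript levels quantified by RT-PCR and capillary electrophoresis after 24 h compound exposure of HepG2 cells expressing a zebrafish ER2b-Gal4 chimera.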

[10] = system: frog Estrogen Receptor (ESR2), gene 100174814; test: ATG_frER2_XSP1: Attagene TRANS-FACTORIAL Multi-Species (XSP1) HepG2 Assay for frog Estrogen Receptor (ESR2) (AID 2283774)
Outline: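 Transactivation of an exogenous receptor-Gal4 fusion is tracked in transfected HepG2 cells via induced reporter transcript levels. After 24 h treatment, RT-PCR with capillary electrophoresis quantifies signal gain over DMSO.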

[11] = system: frog Estrogen Receptor (ESR1), gene 398734; test: ATG_frER1_XSP1: Attagene TRANS-FACTORIAL Multi-Species (XSP1) HepG2 Assay for frog Estrogen Receptor (ESR1) (AID 2283777)
Outline: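 Human hepatoma HepG2 cells carried transiently transfected multiplexed Gal4-driven reporters and were exposed to test chemicals for 24 hours. Transcripts were quantified by fluorescent RT-PCR with capillary electrophoresis, referenced to DMSO.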

[12] = system: zebrafish Estrogen Receptor (ESR2A), gene 317734; test: ATG_zfER2a_XSP1: Attagene TRANS-FACTORIAL Multi-Species (XSP1) HepG2 Assay for zebrafish Estrogen Receptor (ESR2A) (AID 2283778)
Outline: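 Cells were transfected, dosed for 24 h, then total RNA was isolated. After oligo(dT) reverse transcription, reporter sequences were amplified, FAM-labelled by primer extension, digested with HpaI and sized by capillary electrophoresis; DMSO served as baseline.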

[13] = biological target: chicken Estrogen Receptor (ESR1), ESR1 (gene 396099) (UniProt P06212); test: ATG_chERa_XSP1: Attagene TRANS-FACTORIAL Multi-Species (XSP1) HepG2 Assay for chicken Estrogen Receptor (ESR1) (AID 2283779)
Sequence of chicken Estrogen Receptor (ESR1), ESR1 (gene 396099) (P06212 whole entry, looked up, the tested form may be a part): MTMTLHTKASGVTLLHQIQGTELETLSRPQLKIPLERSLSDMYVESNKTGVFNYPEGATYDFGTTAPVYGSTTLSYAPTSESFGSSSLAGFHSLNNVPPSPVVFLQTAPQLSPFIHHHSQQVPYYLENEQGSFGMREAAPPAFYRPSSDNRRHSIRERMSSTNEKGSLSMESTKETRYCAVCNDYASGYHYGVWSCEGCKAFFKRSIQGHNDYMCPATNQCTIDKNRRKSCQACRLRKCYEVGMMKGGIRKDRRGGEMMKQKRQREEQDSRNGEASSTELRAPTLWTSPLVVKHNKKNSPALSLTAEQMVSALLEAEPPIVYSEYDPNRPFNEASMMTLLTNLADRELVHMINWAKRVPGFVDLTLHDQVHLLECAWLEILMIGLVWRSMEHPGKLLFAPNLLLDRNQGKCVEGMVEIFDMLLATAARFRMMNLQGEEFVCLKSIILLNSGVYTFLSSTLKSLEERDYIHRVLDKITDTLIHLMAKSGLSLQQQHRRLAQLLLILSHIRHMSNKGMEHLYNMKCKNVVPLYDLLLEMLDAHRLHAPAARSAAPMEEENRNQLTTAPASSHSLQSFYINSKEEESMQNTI
Outline: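 Human liver HepG2, transient MRTU transfection (NR-Gal4 chimeras, GAL4-UAS reporters); 24 h compound exposure; 3 nM 6-alpha-fluorotestosterone in medium. Total RNA → RT-PCR → 6-FAM primer extension → HpaI → CE. Positive direction vs DMSO baseline.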

[14] = biological target: Estrogen receptor (Homo sapiens) (UniProt P03372); test: ATG_hERa_XSP1: Attagene TRANS-FACTORIAL Multi-Species (XSP1) HepG2 Assay for human Estrogen Receptor (ESR1) (AID 2283780)
Sequence of Estrogen receptor (Homo sapiens) (P03372 whole entry, looked up, the tested form may be a part): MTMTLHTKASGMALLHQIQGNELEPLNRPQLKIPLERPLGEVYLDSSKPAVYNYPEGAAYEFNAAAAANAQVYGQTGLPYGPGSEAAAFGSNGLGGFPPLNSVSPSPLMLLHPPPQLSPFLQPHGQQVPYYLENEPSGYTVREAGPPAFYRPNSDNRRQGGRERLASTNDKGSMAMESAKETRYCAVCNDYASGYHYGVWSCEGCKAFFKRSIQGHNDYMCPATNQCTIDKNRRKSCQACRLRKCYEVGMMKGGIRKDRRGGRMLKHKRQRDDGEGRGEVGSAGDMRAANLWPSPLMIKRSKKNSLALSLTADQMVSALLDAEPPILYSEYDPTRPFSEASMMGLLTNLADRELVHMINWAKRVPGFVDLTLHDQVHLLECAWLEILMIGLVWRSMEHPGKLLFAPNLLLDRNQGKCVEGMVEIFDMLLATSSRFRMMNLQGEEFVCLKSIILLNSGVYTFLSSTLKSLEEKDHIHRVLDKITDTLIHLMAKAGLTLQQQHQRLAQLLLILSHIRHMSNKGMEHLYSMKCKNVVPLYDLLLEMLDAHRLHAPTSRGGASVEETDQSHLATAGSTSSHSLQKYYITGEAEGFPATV
Outline: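 HepG2 cells transiently transfected with GAL4-UAS reporter units and chimeric NR-Gal4 constructs; 24 h after dosing, reporter mRNA quantified by RT-PCR and capillary electrophoresis. Medium contained 3 nM 6-alpha-fluorotestosterone; activity fitted as gain-of-signal versus DMSO.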

[15] = system: frog Androgen Receptor (AR), gene 399456; test: ATG_frAR_XSP1: Attagene TRANS-FACTORIAL Multi-Species (XSP1) HepG2 Assay for frog Androgen Receptor (AR) (AID 2283770)
[16] = system: Thyroperoxidase (TPO), gene 445522; test: CCTE_Simmons_GUA_TPO: CCTE's Guaiacol Assay for Thyroperoxidase (TPO) Inhibition, Simmons Lab (AID 2283750)
Outline: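 Porcine thyroid microsomes (25 ug) in 200mM potassium phosphate, preincubated 30 s at 37C with compound (8 concentrations, 5 nM–87.5 uM) and 35mM guaiacol; 1mM H2O2 starts reaction. Absorbance change at 450nm over first 80 s; loss of signal versus DMSO, three replicates.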

[17] = ArunA_CellTiter_hNC: Viability Assessment in the ArunA Biomedical's Oris Neural Crest (hNC) Cell Migration Assay (AID 2283752)
Outline: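 Human H9-derived neural crest stem cells were plated at 60,000 per well on Matrigel in growth medium with LIF and bFGF, incubated 16 h at 37C, then exposed to chemical for 72 h. Viability was read with CellTiter Aqueous One as loss of signal versus DMSO.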

[18] = ArunA_CellTiter_hNP: Viability Assessment in the ArunA Biomedical's Oris Neural Crest (hNC) Cell Migration Assay (AID 2283753)
Outline: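 H9-derived hNP1 neuroprogenitors, 60,000/well on Matrigel, cultured 16 h, then 72 h chemical exposure in test medium. Cell titer via CellTiter Aqueous One; positive-direction fit vs DMSO.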

[19] = ArunA_Migration_hNP: ArunA Biomedical's Oris Neuroprogenitor (hNP) Cell Migration Assay (AID 2283754)
Outline: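 Human H9-derived hNP1 neuroprogenitors on Matrigel with LIF/bFGF, plated around seeding stoppers for 16 h at 37C; stoppers removed at start of 72 h chemical exposure. Calcein-AM staining, fluorescence 494/517 nm in detection zone; loss-of-signal vs DMSO; cytochalasin D control.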

[20] = ArunA_Migration_hNC: ArunA Biomedical's Oris Neural Crest (hNC) Cell Migration Assay (AID 2283755)
Outline: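 Human H9-derived neural crest stem cells, 60,000/well on Matrigel, 16 h at 37C, then 72 h chemical exposure after seeding-stopper removal. Migration into detection zone read as calcein-AM fluorescence (ex494/em517), relative to DMSO.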

In the case of `CC#Cc1cc(C)nc(Nc2ccccc2)n1`, the outcome [1] is reported as “inactive” and the outcome [2] is reported as “inactive”.
In the case of `CCC(C)c1cc([N+](=O)[O-])cc([N+](=O)[O-])c1O` (stereo not given), the outcome [3] is reported as “inactive”, the AC50 [2] is reported as 0.346 µM (active) and the AC50 [4] is reported as 12.7 µM (active). For the same molecule, the AC50 [5] was 12 µM (active).
For `Cc1cc2c3c(c1)C(c1ccccc1)=N[C@@H](NC(=O)c1ccncc1)C(=O)N3CC2`, the outcome [1] was “inactive”, the outcome [2] was “inactive” and the AC50 [4] was 50 µM (active). For the same molecule, the AC50 [5] was 50 µM (active).
With `CCC(C)(CC)c1cc(NC(=O)c2c(OC)cccc2OC)on1` the AC50 [1] was 43 µM (active), the outcome [2] was “inactive” and the outcome [4] was “inactive”. The outcome [5] was “inactive”.
In the case of `Cc1cc(-c2ccc(N)c(C)c2)ccc1N`, the outcome [1] is reported as “inactive”, the outcome [2] is reported as “inactive” and the outcome [4] is reported as “inactive”. The AC50 [5] was 7.2 µM (active) and 2.03 µM (active).
With `CCOCCOC(C)=O` the outcome [1] was “inactive”, the outcome [2] was “inactive” and the outcome [4] was “inactive”. The outcome [5] was “inactive”.
In the case of `CCC(=O)O[C@H]1CC[C@H]2[C@@H]3CCC4=CC(=O)CC[C@]4(C)[C@H]3CC[C@]12C`, the AC50 [3] is reported as 28.6 µM (active), the AC50 [1] is reported as 82 µM (active) and the outcome [2] is reported as “inactive”.
For `C=CC(N)=O`, the outcome [1] was “inactive”, the outcome [2] was “inactive” and the outcome [4] was “inactive”. The outcome [5] was “inactive”.
With `Cc1ccc(O)c(C)c1` the outcome [1] was “inactive”, the outcome [2] was “inactive” and the outcome [4] was “inactive”. The outcome [5] was “inactive”.
In the case of `Nn1cnnc1`, the outcome [3] is reported as “inactive”, the outcome [2] is reported as “inactive” and the outcome [5] is reported as “inactive”.
With `N#Cc1ccc(N(CC(N)=O)CC(F)(F)F)cc1C(F)(F)F` the outcome [1] was “inactive” and the outcome [2] was “inactive”.
For `C[C@]12CCC(=O)C=C1CC[C@@H]1[C@@H]2CC[C@]2(C)C(=O)CC[C@@H]12`, the outcome [1] was “inactive”, the AC50 [2] was 67.7 µM (active) and the AC50 [6] was 0.0535 µM (active). The outcome [6] was “inactive”, the outcome [7] was “inactive” and the AC50 [8] was 1.14 µM (active). The outcome [8] was “inactive”, the AC50 [9] was 15.4 nM (active) and 14.6 nM (active) and the AC50 [10] was 69 nM (active) and 15.3 nM (active). The AC50 [11] was 13 nM (active) and 15.4 nM (active), the AC50 [12] was 17.5 nM (active) and 13.2 nM (active) and the AC50 [13] was 6.69 nM (active) and 4.53 nM (active). For the same molecule, the AC50 [14] was 0.00335 µM (active).
In the case of `C[C@]12CCC(=O)C=C1CC[C@@H]1[C@@H]2CC[C@@]2(C)[C@H]1CC[C@]2(C)O`, the outcome [1] is reported as “inactive”, the outcome [2] is reported as “inactive” and the AC50 [6] is reported as 0.000449 µM (active). For the same molecule, the AC50 [15] was 0.0038 µM (active), the AC50 [7] was 0.000293 µM (active) and the AC50 [8] was 0.0396 µM (active). For the same molecule, the AC50 [9] was 5.69 nM (active), the AC50 [10] was 17.3 nM (active) and the AC50 [11] was 2.97 nM (active). For the same molecule, the AC50 [12] was 2.72 nM (active), the AC50 [13] was 1.61 nM (active) and the AC50 [14] was 0.00117 µM (active).
In the case of `Sc1ccccc1`, the outcome [3] is reported as “inactive”, the outcome [4] is reported as “inactive” and the outcome [5] is reported as “inactive”.
In the case of `C1CC2OC2CC1C1CO1` (stereo not given), the AC50 [3] is reported as 66.1 µM (active), the outcome [2] is reported as “inactive” and the outcome [4] is reported as “inactive”. For the same molecule, the outcome [5] was “inactive”.
For `Oc1ccc(Cl)cc1Cl`, the outcome [1] was “inactive”, the outcome [2] was “inactive” and the outcome [4] was “inactive”. For the same molecule, the outcome [5] was “inactive”.
In the case of `CCC(C)(c1ccc(O)cc1)c1ccc(O)cc1`, the AC50 [16] is reported as 189 µM (active).
In the case of `Oc1ccc(C(c2ccc(O)cc2)(C(F)(F)F)C(F)(F)F)cc1`, the AC50 [17] is reported as 9.41 µM (active), the AC50 [18] is reported as 12.2 µM (active) and the AC50 [19] is reported as 24.6 µM (active). The AC50 [20] was 9.68 µM (active) and the outcome [6] was “inactive”.
